Hits are enriched below; roughly 4.1% of the tested compounds scored in any of these assays.
IDE act: IDE (human) activation, cell-based | activation, % at 5.96 µM | AID 493087 | HEK cells, FAbeta-B cleavage, fluorescence polarization; 0% vehicle, 100% cell-free pure enzyme wells | actives 0.073% (n = 340,000);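 active = activation above the mean of all tested compounds plus 3 SD, set per screening campaign, cut at about 17% in these data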
Target sequence (P14735 whole entry, looked up): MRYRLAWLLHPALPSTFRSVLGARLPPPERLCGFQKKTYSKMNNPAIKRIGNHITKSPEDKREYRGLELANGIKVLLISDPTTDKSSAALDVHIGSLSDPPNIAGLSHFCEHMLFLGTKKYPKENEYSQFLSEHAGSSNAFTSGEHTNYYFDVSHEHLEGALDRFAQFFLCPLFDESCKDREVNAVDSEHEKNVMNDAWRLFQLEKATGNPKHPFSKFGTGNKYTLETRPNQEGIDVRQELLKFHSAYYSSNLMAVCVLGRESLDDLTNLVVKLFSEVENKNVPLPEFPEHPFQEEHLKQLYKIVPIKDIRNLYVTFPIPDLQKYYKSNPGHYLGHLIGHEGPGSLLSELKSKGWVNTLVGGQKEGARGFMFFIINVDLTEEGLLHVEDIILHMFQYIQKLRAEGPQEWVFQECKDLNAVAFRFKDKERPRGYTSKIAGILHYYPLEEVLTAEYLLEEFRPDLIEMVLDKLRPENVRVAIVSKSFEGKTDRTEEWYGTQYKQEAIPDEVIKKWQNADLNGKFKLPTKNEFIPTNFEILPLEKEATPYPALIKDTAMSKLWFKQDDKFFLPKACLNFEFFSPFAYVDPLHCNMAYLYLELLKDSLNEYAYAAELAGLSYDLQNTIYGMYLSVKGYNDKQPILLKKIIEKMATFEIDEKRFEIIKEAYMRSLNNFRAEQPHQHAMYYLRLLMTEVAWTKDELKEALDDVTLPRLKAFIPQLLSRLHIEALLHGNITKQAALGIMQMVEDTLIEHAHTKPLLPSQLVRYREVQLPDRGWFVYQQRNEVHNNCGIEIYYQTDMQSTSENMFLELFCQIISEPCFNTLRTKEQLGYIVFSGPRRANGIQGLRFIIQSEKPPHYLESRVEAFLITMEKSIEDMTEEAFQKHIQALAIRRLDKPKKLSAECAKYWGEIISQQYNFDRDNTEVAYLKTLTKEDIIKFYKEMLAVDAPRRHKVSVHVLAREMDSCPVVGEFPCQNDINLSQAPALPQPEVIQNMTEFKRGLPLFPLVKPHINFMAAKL
IDE cell inh: cellular human IDE inhibition; P14735; HEK cells, FAbetaB cleavage, fluorescence polarization; inhibition, % at 5.59 µM; actives 0.41% (n = 320,000); AID 434962;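 active = percent inhibition above the average of all tested compounds plus 3 SD, set per screening campaign, cut at about 16% in these data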;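 also: IDE supplied by intact live HEK cells; FP after avidin binding of uncleaved biotin substrate so inhibition keeps polarization high; 0% = DMSO wells and 100% = 60 µM reference IDE inhibitor Ii1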
PfM18AAP inh: blocks P. falciparum M18 aspartyl aminopeptidase; inhibition, % at 7.35 µM; actives 1.2% (n = 290,000); recombinant PfM18AAP, H-Glu-NHMec fluorogenic cleavage;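 active = inhibition above the campaign mean inhibition over all tested compounds plus 3 SD, cut at about 28% in these data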;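 also: 0% = plate median of test compound wells and 100% = 2 mM ZnCl2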
PolyA inhibitor: inhibitors of polyadenylation in S. cerevisiae; S. cerevisiae SKY197-pL101 polyadenylation reporter, beta-gal luminescence; efflux-impaired pdr1/pdr3 knockout yeast; score 100 = 6 SD above DMSO; activity score, % at 12 µM; actives 0.02% (n = 300,000); AID 1875;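 active = lowest replicate activity score at least 50, where 100 means six control SD above control mean; inconclusive = lowest score under 50 but half or more replicates reach 50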;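 also: yeast exposed to compound for 9 h at 30 °C; higher score means more reporter readthrough which indicates perturbed polyadenylation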
ALR inh: human ALR oxidase inhibition via reduced H2O2; P55789; purified ALR, DTT oxidation, H2O2 HRP-luminol luminescence; inhibition, % (concentration not given with the values); actives 3.8% (n = 290,000);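 active = mean replicate inhibition above about 79%, with every replicate also reaching it, limit read from the data; inconclusive = only one of the two criteria met; inactive = mean below limit and not every replicate reaching it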
CaV13 FRET inh: Primary screen for inhibitors of IQ motif and Ca2+-dependent inactivation inhibitor domain binding in CACNA1D, Förster resonance energy transfer in living cells, …; HEK cells, CFP/YFP FRET ICDI-IQ, plate reader, 10 min; percent FRET-ratio fall versus neutral wells; inhibition, % at 12.3 µM; actives 0.098% (n = 340,000);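 active = mean replicate inhibition of at least 30% and at least 1% of replicates passing that level; inconclusive = only one of the two criteria is met; inactive = neither criterion is met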;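 also: 0% = median of the neutral control wells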
An asterisk follows results filed as active; ? = inconclusive; nt = no result shown.

SMILES	IDE act	IDE cell inh	PfM18AAP inh	PolyA inhibitor	ALR inh	CaV13 FRET inh
Cc1oc(-c2ccccc2F)nc1CS(=O)CC(=O)NC1CCCCC1 (centres undefined)	3.6	1.2	-2.1	9.2	97.6*	-2.5
CC(=O)Nc1ccc(N2C(=O)CSC2c2ccccc2)cc1 (centres undefined)	-4.0	1.4	2.5	14.1	98.7*	-20.8
CC(=O)Nc1ccc(NC(=O)Cc2sc(C)nc2-c2ccc(C)cc2)cc1	-3.5	3.7	-2.3	-6.7	nt	-2.3
CCc1nnc(NS(=O)(=O)c2ccc(NC(=O)c3ccc([N+](=O)[O-])s3)cc2)s1	nt	nt	nt	nt	nt	-5.0
O=C(COC(=O)c1cccnc1Cl)NC1CCCc2ccccc21 (centres undefined)	3.8	-5.2	nt	nt	-7.5	-2.6
COc1ccc(-c2nc(-c3ccccc3)c(-c3cc([N+](=O)[O-])ccc3C)[nH]2)cc1O	3.5	-1.5	-8.9	-17.4	61.7	nt
CCC(CO)Oc1cc(NCc2ccc(C(C)(C)C)cc2)c2ncn(C(C)C)c2c1 (centres undefined)	9.2	-3.8	nt	nt	-19.2	-4.3
O=C1NC(=Nc2ccccc2Cl)S/C1=C\c1cc([N+](=O)[O-])ccc1O	-8.3	3.6	15.6	-6.4	46.1	-293.4
Oc1c(Br)cc(/C=N/n2c(-c3ccccc3)n[nH]c2=S)c(Br)c1O	nt	3.2	33.3*	16.4	nt	nt
CCOc1ccc(Cn2ccnc2)cc1[N+](=O)[O-]	0.3	8.0	-1.1	-12.2	nt	-2.8
COc1ccc(/C=C2/C(=O)N(c3ccccc3)N=C2C)cc1OC	1.9	nt	24.7	-25.3	36.8	-19.0
CCCCNC(=O)C[C@H]1C[C@@]2(C(=O)OC)C(=C[C@H](C(C)C)O[C@@H]2C2CC2)N(Cc2ccccc2)C1=O	nt	nt	nt	nt	nt	-7.8
CCOc1cccc2cc(-c3cn4cc(C)ccc4n3)c(=O)oc12	-2.5	-4.1	-9.0	5.1	4.5	-6.0
Cc1ccc(NC(=O)c2ccccc2)s1	1.5	1.9	-9.2	17.7	95.5*	-5.9
COc1ccc(N2CCN(c3nc4ccc(C)cn4c(=O)c3C=O)CC2)cc1	2.8	-3.3	-6.5	-8.0	80.9*	-5.0
Cc1csc(=Nc2cccnc2)n1CC1CCCCC1	6.9	0.1	5.7	16.6	98.6*	-4.5
Cc1ccc(CC(=O)N(C)CC(=O)Nc2ccc(N3CCOCC3)cc2)cc1C	2.5	10.4	nt	5.5	99.4*	-5.8
Cc1cc(NCc2ccccn2)nc2ccccc12	-2.2	1.0	3.0	2.6	84.4*	-8.7
CCOC(=O)c1c(N)sn(-c2ccccc2C)c1=S	0.2	-1.8	20.5	-12.2	97.0*	-5.1
O=C(O)c1ccc(CNCc2ccccc2F)cc1	-1.9	-0.7	2.8	-4.3	-3.3	0.3
CCN(CC)c1ccc(NC(=O)CCNS(=O)(=O)c2ccc3c(c2)CCC(=O)N3)c(C)c1	9.1	6.9	15.5	9.7	99.0*	-2.2
OCCN=Cc1c(O)[nH]c2ccccc12	3.2	4.6	10.5	-12.9	99.1*	-5.1
CC(C)CC(=O)NNC(=O)C(C)C	-2.0	1.7	3.0	0.2	7.0	-2.6
Cc1ccc2nc(-c3ccco3)c(Nc3ccccc3)n2c1	5.2	1.5	3.2	-9.9	27.4	-10.0
CC(=O)NC12CC3CC(C1)CC(C(=O)Nc1nc4ccc(F)cc4s1)(C3)C2	2.8	6.0	20.9	-0.8	86.2*	-3.3
SMILES	IDE act	IDE cell inh	PfM18AAP inh	PolyA inhibitor	ALR inh	CaV13 FRET inh
CC(C)CCNC(=O)C1CCCN1C(=O)NC1CCCCC1 (centres undefined)	1.6	0.5	10.1	8.0	-0.8	-5.4
COc1ccc(-c2nc(CS(=O)(=O)CC(=O)NCCCN3CCOCC3)c(C)o2)cc1	2.0	9.3	-2.0	18.4	-1.4	-2.4
O=C(Cc1ccc(-n2c(=O)[nH]c3ccsc3c2=O)cc1)N1CCN(c2ccc(Cl)cc2)CC1	-14.7	21.1*	-10.1	-4.9	-4.3	-3.0
COc1cc(/C=N/Nc2ccccc2)ccc1O	-1.3	-5.8	19.1	-20.6	99.4*	-3.8
CCOC(=O)[C@@H]1[C@H]2COc3cc(OC)ccc3[C@H]2N2C(=O)N(c3ccc(C)cc3)C(=O)[C@@]12C	-0.8	-0.5	-2.5	6.6	-6.4	-5.5
CCN(CC)C(=O)CSc1nnc(-c2cc3ccccc3cc2O)n1CC	2.0	5.8	9.7	0.4	84.8*	-4.8
CN1CCN(NC(=O)NC2CCCCC2)CC1	-1.4	-1.4	-0.3	6.4	-1.1	-9.0
Cn1nc(C(=O)N2CCCCC2)c2c1-c1ccccc1S(=O)(=O)C2	-4.8	-1.6	-8.6	5.8	4.3	-7.4
CCOc1ccc(CCNC(=O)CS(=O)Cc2nc(-c3ccc(OC)cc3)oc2C)cc1OCC (centres undefined)	4.5	1.6	-4.3	15.8	99.5*	-1.9
CCOc1cc(/C=N/NC(=O)C(C)Sc2ccccc2)ccc1O (centres undefined)	-3.7	3.6	4.6	-9.7	98.5*	-1.9
Cc1cc(C(=O)NNc2ccc(C)c(C)c2)no1	3.8	8.9	15.9	5.3	99.1*	-14.2
CC1=NOC(=O)/C1=C\c1ccc(-c2ccc(Br)cc2C(=O)O)o1	-2.2	4.1	2.7	-1.8	88.5*	-2.6
CCCOC(=O)c1c(NC(=O)CCC(=O)O)sc2c1CCCCC2	2.8	1.4	8.0	-23.9	89.2*	-5.3
COc1ccc(C2=Nc3ccccc3N(C(=O)c3ccc(C(F)(F)F)cc3)C2C(=O)Nc2c(C)cccc2C)cc1 (centres undefined)	nt	nt	nt	nt	nt	-9.1
O=c1[nH]c2ccc(NCc3ccc(F)cc3)cc2[nH]1	3.7	10.9	-113.1	-0.2	99.8*	-1.5
Cc1ccc(S(=O)(=O)/N=C2/NC(=O)/C(=C\c3ccccc3)S2)cc1	-0.3	4.3	nt	nt	99.0*	-1.6
O=C(Nc1ncnc2sc3c(c12)CCCCC3)c1ccco1	0.3	3.1	-10.1	-6.4	96.5*	-5.5
O=C(N/N=C/c1coc2ccccc2c1=O)c1cccc([N+](=O)[O-])c1	0.4	-3.0	15.5	5.9	2.1	-0.1
Cc1cc(C(F)(F)F)nn1CCCNC(=O)c1cnccn1	1.3	-0.7	-2.7	0.9	-8.9	-8.2
CN1CCN(CCCNC(=O)c2ccc3c(c2)N(Cc2ccccc2)CCS3)CC1	4.2	-0.2	-5.3	2.0	99.2*	-9.8
Cc1cnc(NC(=O)C2CCC(C(C)(C)C)CC2)s1 (centres undefined)	0.3	8.1	1.6	15.0	nt	-4.0
O=C(CSc1nnc(-c2ccncc2)n1CC1CCCO1)Nc1nccs1 (centres undefined)	2.9	2.4	2.6	4.2	-2.5	-4.9
O=C1NCC2=C1C(c1ccccc1)Nc1ccccc1N2 (centres undefined)	-0.8	4.1	5.4	-4.8	72.3	-5.5
O=C(CS(=O)c1ccccc1[N+](=O)[O-])Oc1ccc(Br)cc1 (centres undefined)	3.3	-2.8	3.6	-20.1	78.3*	-2.1
COc1ccc(NS(=O)(=O)c2ccc3c(c2)[C@H]2C=CC[C@H]2[C@@H](c2ccc(C(=O)O)cc2)N3)cc1	6.0	2.4	17.6	8.3	-11.2	-19.3
